Bioassay records from PubChem BioAssay.
WNV NS2B-NS3 inh = inhibitors of WNV NS2B-NS3 protease, primary screen, biochemical, fluorogenic substrate; Genome polyprotein (West Nile virus), P06935; fluorogenic substrate Ex360/Em465; active compounds read low; z-score (concentration not given with the values); 0.18% of 65,000 active; AID 577, 2007; in the data active = z-score below about -3
FXIIa mix inh = human factor XIIa inhibitors, primary screen, biochemical, pooled compound mixtures, fluorogenic substrate. Coagulation factor XII (Homo sapiens), P00748. purified FXIIa. inhibition, % at 5 µM. 0.2% of 62,000 active. AID 684, 2007
Cathepsin G inh = human cathepsin G inhibitors, primary screen, biochemical, pooled compound mixtures, AMC fluorescence; purified enzyme, AMC-tetrapeptide fluorescence; inhibition, % at 5 µM (by protocol); 0.2% of 62,000 active; P08311;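 active = inhibition above 20% in each of the two mixture wells holding the compound; inactive = inhibition of 20% or less in either well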
C1s block = complement C1s protease inhibitors, primary screen, biochemical, 10-compound mixtures | Complement C1s subcomponent (Homo sapiens), P09871 | purified C1s, fluorogenic AMC substrate, pooled mixtures | mean inhibition % of two 10-compound mixtures (active compounds read high), % at 5 µM (by protocol) | 0.16% of 62,000 active | AID 538, 2006;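 active = inhibition above 20% in each of the two 10-compound mixture wells holding the compound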
MMP-13 inhibitor = human MMP13 inhibitors, primary screen, biochemical, FRET peptide cleavage. 0.07% of 65,000 active. Collagenase 3 (Homo sapiens), P45452. inhibition, % at 4 µM. MMP-13 fTHP FRET cleavage, Mca fluorescence;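 active = inhibition above the mean of compound-free control plate wells plus 3 SD, cut at about 14% in these data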
FXIa inh mix = FXIa protease inhibitors in compound pools, primary screen, biochemical, 10-compound mixtures | AID 680, 2007 | Coagulation factor XI (Homo sapiens), P03951 | purified FXIa, fluorogenic substrate, pooled mixtures | 0.19% of 62,000 active | inhibition, % at 5 µM;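 note: each value is inhibition by a whole ten-compound pool holding the compound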
Hits are given with their value; – = inactive. Rows were chosen to be rich in hits. Some 0.82% of all compounds tested hit in one or more screens of this group. Cut-off read from the data, not from the text of the source, unless noted: active = inhibition above about 20% (passing the limit was not always enough); inactive = the rest.

SMILES | WNV NS2B-NS3 inh | FXIIa mix inh | Cathepsin G inh | C1s block | MMP-13 inhibitor | FXIa inh mix
COc1ccccc1CN1CCCCC1c1cccnc1 (stereo not drawn) | – | – | – | 59 | – | –
COc1ccccc1N1CCN(Cc2ccccc2Cl)CC1 | – | – | – | – | – | –
O=C1NC(=O)[C@]2(Cc3ccccc3N3CCN(c4ccccc4)CC32)C(=O)N1Cc1ccccc1 (stereo partly drawn) | -4 | – | – | – | – | –
COc1ccc(CCN(C)Cc2c(F)cccc2F)cc1OC | – | – | – | – | – | –
